Bioassay records (PubChem BioAssay)
Pemphigus Ab inh: inhibitors of pemphigus antibody binding to DSG3, primary screen, biochemical, bead-based, flow cytometry, scFv-GFP | DSG3-coupled beads, scFv-anti-DSG3-GFP binding; active compounds read low | 310,000 tested, 0.48% active | binding (percent of control), % at 10 µM | AID 588358, 2011;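 active means binding more than 3 SD below its plate's average and above zero; inconclusive means below that plate limit but binding exactly zero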;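 further: hits lower antibody fragment binding to DSG3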
Target sequence (P32926 whole entry, looked up, the tested form may be a part): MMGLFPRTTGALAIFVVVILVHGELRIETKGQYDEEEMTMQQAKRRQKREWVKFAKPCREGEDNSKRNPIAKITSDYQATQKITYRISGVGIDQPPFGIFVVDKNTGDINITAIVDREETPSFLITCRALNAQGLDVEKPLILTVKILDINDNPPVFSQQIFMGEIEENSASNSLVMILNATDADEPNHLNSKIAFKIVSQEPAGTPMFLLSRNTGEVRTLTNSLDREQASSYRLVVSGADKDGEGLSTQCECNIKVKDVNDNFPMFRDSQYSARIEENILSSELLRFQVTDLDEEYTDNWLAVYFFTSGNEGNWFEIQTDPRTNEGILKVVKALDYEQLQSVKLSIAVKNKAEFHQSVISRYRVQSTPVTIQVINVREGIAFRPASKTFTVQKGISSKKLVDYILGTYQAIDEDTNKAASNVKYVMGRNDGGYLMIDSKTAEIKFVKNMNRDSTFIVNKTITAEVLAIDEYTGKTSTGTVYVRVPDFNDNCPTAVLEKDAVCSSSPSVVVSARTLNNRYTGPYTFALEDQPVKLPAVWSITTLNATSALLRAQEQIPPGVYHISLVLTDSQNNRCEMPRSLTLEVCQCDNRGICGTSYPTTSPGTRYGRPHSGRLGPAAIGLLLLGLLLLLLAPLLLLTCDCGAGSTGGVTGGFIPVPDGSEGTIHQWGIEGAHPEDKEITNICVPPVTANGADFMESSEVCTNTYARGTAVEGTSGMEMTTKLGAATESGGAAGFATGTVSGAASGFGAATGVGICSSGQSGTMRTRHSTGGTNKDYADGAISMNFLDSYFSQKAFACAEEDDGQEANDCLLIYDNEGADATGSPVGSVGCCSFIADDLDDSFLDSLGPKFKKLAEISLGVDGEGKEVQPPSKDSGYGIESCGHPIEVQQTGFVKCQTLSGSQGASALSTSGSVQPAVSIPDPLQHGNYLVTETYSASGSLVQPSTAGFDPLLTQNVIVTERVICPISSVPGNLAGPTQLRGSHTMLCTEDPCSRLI
MsrA inh: bovine MsrA enzyme inhibitors, primary screen, biochemical, absorbance, HTS; purified bovine MsrA, absorbance read-out; inhibition, % at 15.5 µM; 360,000 tested, 0.75% active; AID 651718, 2012; in the data active means inhibition above about 4.5%
NadD block: inhibitors of S. aureus NadD, primary screen, biochemical, colorimetric, uHTS; 360,000 tested, 0.78% active; purified NadD enzyme, colorimetric absorbance read-out; inhibition, % at 20 µM; in the data active means inhibition above about 26%
MsrA act: bovine MsrA enzyme activators, primary screen, biochemical, absorbance, HTS. AID 602163, 2012. purified bovine MsrA, absorbance read-out. 360,000 tested, 0.3% active. activation, % at 10.6 µM; in the data active means activation above about 7.5%
DAGLB inhibitor: DAGLB lipase inhibitors, primary screen, biochemical, fluorescence, HTS; HEK293T DAGLB membrane lysate, EnzChek fluorogenic substrate; inhibition, % at 5.17 µM; 340,000 tested, 0.059% active; in the data active means inhibition above about 34%
rCAG binder: binders of r(CAG) RNA repeats, primary screen, biochemical, fluorescence. r(CAG) RNA repeat, TO-PRO-1 dye displacement fluorescence. inhibition, % at 3 µM. 370,000 tested, 1.3% active;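 active means inhibition above the plate cutoff, the mean of all test compounds on that plate plus 3 SD, cut at about 35% in these data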;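 further: higher means more dye released from RNA so lower well fluorescence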
rCAG bind conf: small molecules binding CAG repeat RNA – biochemical, fluorescence, confirmation; 4,300 tested, 70% active; r(CAG) RNA repeat, TO-PRO-1 dye displacement fluorescence; shares compounds with rCAG binder; inhibition, % at 3 µM;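 active means inhibition above a per-plate cutoff, the mean inhibition of sample wells plus 3 SD, cut at about 35% in these data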;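 further: loss of TO-PRO-1 fluorescence as compound displaces dye from 1x1 AA loop RNA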
dCAG dye counter: displacement of TO-PRO-1 from CAG DNA duplex, counter-screen for rCAG RNA repeat binder project, biochemical, fluorescence, TO-PRO-1 dye, d(CAG) DNA oligo. inhibition, % at 3 µM. d(CAG) DNA oligo TO-PRO-1 dye displacement. 4,300 tested, 94% active. AID 652068, 2013. shares compounds with rCAG binder;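 active means inhibition above its plate's cutoff, the mean test-well inhibition plus 3 SD, cut at about 4.8% in these data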;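 further: hits displace the dye from DNA and so lower well fluorescence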
dCAG dye DR: inhibitors of DNA CAG/GTC TO-PRO-1 complex, dose response, counter-screen for rCAG RNA repeat binder project, biochemical, fluorescence, TO-PRO-1 dye; 250 tested, 20% active; DNA CAG/GTC duplex TO-PRO-1 dye displacement fluorescence; shares compounds with rCAG binder; IC50, µM; AID 686960, 2013; in the data active means IC50 below about 10 µM
A number is an active result; . = inactive; ? = inconclusive; / = no result given. The list is not random: actives were taken first. Their share in the collection is about 3.2%.

SMILES	Pemphigus Ab inh	MsrA inh	NadD block	MsrA act	DAGLB inhibitor	rCAG binder	rCAG bind conf	dCAG dye counter	others
Cc1ccc(Cn2cc(CN3[C@H](Cc4ccccc4)COc4cc(Br)ccc4S3(=O)=O)nn2)cc1	/	/	/	/	/	.	/	/
CCOC(=O)C1CCCN(c2nc3ccccc3nc2NS(=O)(=O)c2ccc(C)cc2)C1 (stereo unspecified)	?	.	.	.	.	62	58	15
CCOC(=O)c1c(NC(=O)C2C3C=CC(C3)C2C(=O)O)sc2c1CC(C)CC2 (stereo unspecified)	.	.	.	.	.	48.3	53.5	14.4
COc1cc(C2c3sc(=O)[nH]c3SC3C(=O)N(c4ccc(Br)cc4)C(=O)C32)ccc1O (stereo unspecified)	.	.	.	.	.	37.8	.	8.2
COc1ccc(/C=C2\C(=O)NC(=S)N2C(=O)c2ccc(C)cc2)cc1	.	.	.	.	.	58	76	35
O=C(O)c1ccc(Cl)c(S(=O)(=O)N2CCC(Cc3ccccc3)CC2)c1	.	.	.	.	.	62	45	13
CC(C)C[C@@H]1CN(CCCC[C@H]2CNC(=O)C(=O)N2CCC2CCCCC2)C(=O)C(=O)N1CCc1ccc(O)cc1	/	.	.	.	/	.	/	/
CC(/C=N/n1c(-c2ccc(Cl)cc2)n[nH]c1=S)=C\c1ccco1	.	.	.	.	.	39.0	38.6	11.9
CCCCOc1ccc(S(=O)(=O)NC(=O)C2(C)CCN2C(=O)Cc2ccccc2Cl)cc1 (stereo unspecified)	/	.	.	.	/	44	38	9.1
COc1cc(/C=C2\SC(=O)NC2=O)ccc1Oc1ccc([N+](=O)[O-])cc1[N+](=O)[O-]	.	.	.	.	.	52	72	33	dCAG dye DR=.
CCC(=O)c1cc2c(C)cc(=O)oc2c(C)c1OC(C)=O	.	.	.	.	.	.	/	/
COc1ccc(O)c(C(=O)c2cnc3nc4ccccc4n3c2)c1	.	.	.	.	.	40	.	6.5
Cc1ccc(-c2nc3ccccc3[nH]2)cc1NC(=O)c1ccc2c(c1)OCO2	.	.	.	.	.	.	/	/
COc1ccc(/C=C/C(=O)c2ccc(O)cc2)cc1COc1ccc(F)cc1	.	.	.	.	.	.	/	/
CC1CCCCC1NC(=O)C(=O)NCC1CCCO1 (stereo unspecified)	.	.	.	.	.	55.9	.	.
O=S(=O)(Nc1ncnc2sc3c(c12)CCC3)c1ccc(Cl)s1	.	.	.	.	.	57	35	11
COc1ccc(-n2c(SCC(=O)Nc3nccs3)nnc2-c2ccccc2)cc1	/	.	.	.	.	.	/	/
O=C(Nc1ccc(Nc2ccccc2)cc1)c1ccc(Cl)cc1	.	.	.	.	.	.	/	/
Fc1ccc(-c2n[nH]c(=S)n2N=Cc2ccc(-c3ccccc3)cc2)cc1	/	/	/	/	/	43.9	39.6	16.1
COc1ccc(C(=O)c2sc3nc(-c4ccccc4)ccc3c2N)cc1	.	/	.	.	.	/	/	/
CCN(CC)C(=O)CC[C@H]1CC[C@]2(CCCN(C(=O)c3ccccc3)C2)O1	/	/	/	/	/	.	/	/
O=C(O)c1ccc(NS(=O)(=O)c2ccc(N3CCCC3)c([N+](=O)[O-])c2)cc1	.	.	.	.	.	.	/	/
CCOc1cc(/C=N/NC(=O)C(OC)c2ccccc2)ccc1O (stereo unspecified)	.	.	.	.	.	.	/	/
C=CCC1(CC=C)CCCN1C(=O)c1ccc2oc(CCCC)nc2c1	.	.	.	.	.	.	/	/
CC1(C(=O)NS(=O)(=O)c2cccc(Cl)c2)CCN1C(=O)Cc1ccc(-c2ccccc2)cc1 (stereo unspecified)	/	.	.	.	/	74	68	29
SMILES	Pemphigus Ab inh	MsrA inh	NadD block	MsrA act	DAGLB inhibitor	rCAG binder	rCAG bind conf	dCAG dye counter	others
CCCN=C1N/C(=C\c2ccco2)C(=O)N1c1ccccc1	.	.	.	.	.	.	/	/
COC(=O)[C@H]1C[C@@]2(c3ccccc3)c3ccccc3N(S(=O)(=O)c3ccccc3)[C@H]2N1	/	/	/	/	/	.	/	/
Cc1ccccc1S(=O)(=O)N1[C@@H](c2ccc(F)cc2)C(C(=O)O)=CC[C@H]1c1ccc(Cl)cc1	.	.	.	.	.	58	72	33	dCAG dye DR=.
O=C(O)c1cccc2c1C(=O)c1ccc(-c3ccc(OC(F)(F)F)cc3)cc1S2(=O)=O	.	.	.	.	.	69	60	16
Cc1ccc(OS(=O)(=O)c2ccccc2)c(/C=N/N=C2\NC(=O)C(C)S2)c1 (stereo unspecified)	.	.	.	.	.	36	46	13
CC(C)(C)c1ccc(CC(=O)N2CCC2(C)C(=O)NS(=O)(=O)c2ccccc2C(F)(F)F)cc1 (stereo unspecified)	/	.	.	.	/	57.8	44.8	13.4
O=C(COc1ccccc1/C=C1\SC(=O)NC1=O)Nc1ccccc1	.	.	.	.	.	35.0	47.8	15.0
CC1(C)C2CCC1(C)C(SC(=N)N)C2 (stereo unspecified)	/	.	.	.	.	.	/	/
O=Cc1ccc(/C=C2\c3ccccc3C(=O)N2c2ccccc2)o1	/	.	/	/	/	41	.	15
CN(c1ccccc1)S(=O)(=O)c1ccc(C(=O)Nc2nnc(-c3ccco3)o2)cc1	.	.	.	.	.	42	36	13
CC1(C(=O)NS(=O)(=O)c2cccs2)CCN1C(=O)C1(c2ccc(Cl)cc2)CCC1 (stereo unspecified)	/	.	.	.	/	.	/	/
COc1ccc(CN(CCN2CCOCC2)C(=O)c2cc(F)ccc2F)cc1OC	/	/	/	/	/	.	/	/
